Seven compounds from PubChem BioAssay (NCI) can be followed below.

This is part of a sample that, as a whole, favours compounds with a hit. Of some 83,000 tested, about 20% had one in any assay.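 Method: cells in 96-well plates; compound added at one concentration; 48 h incubation; percent growth measured; values under 10 scored active.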 A number with no mark means an inactive call. Calls of active or inactive are those of the source.

Some test systems named below: DU-145 prostate; K-562 leukemia; MALME-3M melanoma; MDA-MB-231 breast; RXF 393 renal; SF-268 CNS; SF-295 CNS; SF-539 CNS; UACC-257 melanoma; M14 melanoma; HCT-15 colon; HT29 colon; SNB-75 CNS; SNB-19 CNS; U251 CNS; SK-MEL-5 melanoma; UACC-62 melanoma; LOX IMVI melanoma; SK-MEL-28 melanoma; PC-3 prostate.
Assay in all cases: NCI-60 one-dose screen, 48 h (100 = growth as untreated, 0 = no growth, -100 = all killed)
Common to all, as to conditions: 10 µM unless noted

For the compound `CSc1nc2ccccc2cc1/C=[N+](\[O-])c1ccccc1`, the growth in the assay on DU-145 prostate was 87.7%; in the assay with K-562 leukemia it was 15.1%; in the assay on MALME-3M melanoma, 46.1%; in the assay with MDA-MB-231 breast, 46.5%; with RXF 393 renal, 83.8%; in the assay with SF-268 CNS, 56.6%. Moreover, the growth is 86.7% in the assay on SF-295 CNS; 19.7% in the assay on SF-539 CNS; 90% in the assay on UACC-257 melanoma; 27.6% in the assay on M14 melanoma; 18.7% in the assay on HCT-15 colon; 80.2% in the assay on HT29 colon. For the same compound, the growth in the assay on SNB-75 CNS was 67.3%; in the assay with SNB-19 CNS, 72.9%; in the assay with U251 CNS, 46.2%; with SK-MEL-5 melanoma it was 52.5%; with UACC-62 melanoma, 51.5%; with LOX IMVI melanoma, 38.1%. The growth in the assay on SK-MEL-28 melanoma is 93.8%.

As to `Cc1c(-c2ccc(O)cc2)n(Cc2ccc(OCCN3CCCCCC3)cc2)c2ccc(O)cc12`, the growth in the assay on DU-145 prostate was 87%; with K-562 leukemia, -6.6% (active); in the assay on MALME-3M melanoma it was 69.5%; with MDA-MB-231 breast it was 82.3%; in the assay on RXF 393 renal, 49.9%; in the assay with SF-268 CNS it was 74.2%. In addition, the growth is 99.1% with SF-295 CNS; 61.7% in the assay on SF-539 CNS; 81.6% with UACC-257 melanoma; 63.5% with M14 melanoma; 20.5% in the assay with HCT-15 colon; 59.4% with HT29 colon. The growth is 43.4% in the assay on SNB-75 CNS; 88.1% with SNB-19 CNS; 56.4% with U251 CNS; 57.2% with SK-MEL-5 melanoma; 98.3% with UACC-62 melanoma; 39.4% in the assay with LOX IMVI melanoma. Besides, the growth with SK-MEL-28 melanoma is 92.6%.

Consider `C#CCOc1cccc(Nc2ncnc3cc(NC(=O)C=C)ccc23)c1`, for which the growth is 5.4% (active) in the assay with DU-145 prostate; 5.87% (active) with K-562 leukemia; 33.9% with MALME-3M melanoma; 20.5% in the assay with MDA-MB-231 breast; -17% (active) in the assay on RXF 393 renal; 27.6% in the assay with SF-268 CNS. Moreover, the growth in the assay with SF-295 CNS was 45%; with SF-539 CNS, 0.0579% (active); in the assay on UACC-257 melanoma, 25.3%; with M14 melanoma it was 13%; with HCT-15 colon, 7.73% (active); in the assay with HT29 colon it was 1.75% (active). The growth in the assay on SNB-75 CNS was 24.7%; with SNB-19 CNS, 33.8%; with U251 CNS it was 33.1%; in the assay with PC-3 prostate, 24.2%; in the assay with SK-MEL-5 melanoma, 8.74% (active); with LOX IMVI melanoma it was 3.54% (active). Further, the growth in the assay with SK-MEL-28 melanoma is 49%.

Take `CCOC(=O)Cc1cnc(N/N=C(\C)c2cc3ccccc3o2)s1`: the growth in the assay on DU-145 prostate was 113%; with K-562 leukemia, 98.5%; in the assay with MALME-3M melanoma, 91.8%; with MDA-MB-231 breast, 91.4%; in the assay with RXF 393 renal, 107%; with SF-268 CNS, 98.8%. In addition, the growth with SF-295 CNS was 104%; in the assay on SF-539 CNS, 107%; with UACC-257 melanoma, 98.2%; with M14 melanoma, 98.2%; in the assay on HCT-15 colon, 105%; in the assay with HT29 colon it was 85.5%. Further, the growth is 105% in the assay on SNB-75 CNS; 95% with SNB-19 CNS; 91.3% in the assay with U251 CNS; 78% with PC-3 prostate; 99.3% in the assay on SK-MEL-5 melanoma; 86% with LOX IMVI melanoma. Moreover, the growth in the assay on SK-MEL-28 melanoma was 110%.

Regarding `Clc1ccc2c(c1)C(c1c[nH]c3ccccc13)(c1c[nH]c3ccccc13)CCO2`, the growth was 88% in the assay with DU-145 prostate; 73.1% with K-562 leukemia; 106% in the assay on MALME-3M melanoma; 55.5% with MDA-MB-231 breast; 95.6% with RXF 393 renal; 71.5% with SF-268 CNS. For the same compound, the growth with SF-295 CNS is 70%; with SF-539 CNS, 95.4%; in the assay on UACC-257 melanoma, 38.1%; in the assay on M14 melanoma, 69%; in the assay with HCT-15 colon it was 87.1%; in the assay with HT29 colon, -46.2% (active). The growth with SNB-75 CNS is 68.4%; with SNB-19 CNS it was 97.4%; in the assay with U251 CNS, 46.8%; with PC-3 prostate, 35.3%; with SK-MEL-5 melanoma, 83.8%; with LOX IMVI melanoma, 79.4%. In addition, the growth in the assay with SK-MEL-28 melanoma was 95.3%.

As for `CCCCNC(=O)Oc1ccc(/C(=C(/C)Cc2ccc(OC)cc2)c2ccc(OCCN3CCCC3)cc2)cc1`, the growth is 80.1% with DU-145 prostate; -27.8% (active) with K-562 leukemia; 58.8% with MALME-3M melanoma; 69% in the assay on MDA-MB-231 breast; 57% with RXF 393 renal; 71.8% in the assay on SF-268 CNS. The growth with SF-295 CNS was 69.7%; in the assay with SF-539 CNS, 86.1%; with UACC-257 melanoma, 43.1%; in the assay on M14 melanoma, -64.6% (active); with HCT-15 colon, 13.5%; with HT29 colon, -11.3% (active). In addition, the growth in the assay with SNB-75 CNS was 70%; in the assay with SNB-19 CNS it was 79.3%; in the assay on U251 CNS, 41.3%; in the assay with PC-3 prostate, 60.7%; in the assay on SK-MEL-5 melanoma, 47%; in the assay with LOX IMVI melanoma, -66.9% (active). For the same compound, the growth with SK-MEL-28 melanoma was -0.368% (active).

On to `Cn1cc(-c2csc(-c3cn(C(=O)OC(C)(C)C)c4ccc(Br)cc34)n2)c2ccnc(Cl)c21`, for which the growth is 68.3% in the assay on DU-145 prostate; 86.9% with K-562 leukemia; 36.6% with MALME-3M melanoma; 61.2% in the assay with MDA-MB-231 breast; 78.3% in the assay on RXF 393 renal; 82.4% in the assay with SF-268 CNS. Besides, the growth is 89.9% in the assay on SF-295 CNS; 55.5% with SF-539 CNS; 70.3% in the assay with UACC-257 melanoma; 88.2% in the assay with M14 melanoma; 24.2% in the assay with HCT-15 colon; 88.5% in the assay on HT29 colon. In addition, the growth in the assay with SNB-75 CNS is 2.34% (active); in the assay with SNB-19 CNS, 44%; with U251 CNS, 45.3%; in the assay on PC-3 prostate, 44.2%; in the assay with SK-MEL-5 melanoma it was 95%; with LOX IMVI melanoma, 89.1%. Moreover, the growth in the assay on SK-MEL-28 melanoma is 94.7%.
